High-throughput results deposited in PubChem by National Center for Advancing Translational Sciences (NCATS).
In the library only some 0.63% were active in any assay of this set; here they are far more common.
TCR activator: activators of T cell receptors; primary human leukocytes, anti-CD3, IL-2 HTRF, 48 h; Potency, µM (series often up to 9.22 µM), for the others: at the top dose activation of IL-2 secretion, usual class: activators; 330,000 tested, under 10 active; active = well fitted activation curve with a large enough effect; inconclusive = small, poorly fitted or top-dose-only effect, or another doubt; inactive = no such curve, though single readings can be large or run the other way; also: % of control where 0% means no effect
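48 hr co-incubation of compounds, a-CD3 beads and primary human leukocytes; IL-2 quantified homogeneously by HTRF with anti-IL-2 K and d2 conjugates.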
gsp antag: gsp mutant antagonism. gsp-mutant cells, cAMP HTRF, 30 min. Potency, µM (titrated, usually from 76.9 µM), inactives show at the top dose activity change, negative = inhibition, hits mostly inhibitors. 340,000 compounds, 0.4% hits. AID 624288; calls by dose curve; cell line not stated here;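 also: intracellular cAMP measured with PDE inhibitor Ro 20-1724 present during compound exposure; potency is read from the fitted curve at half-maximal effect; % is scaled to controls: 0 for no effect and ±100 for the full control effect; nearly all actives have a fitted effect of over 65% in size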
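HTRF cAMP read-out (cAMP-d2 plus anti-cAMP antibody-K in lysis buffer, 30 min RT). Before lysis, cells are exposed to compounds with […] for 30 min at 37C in DPBS containing Ca/Mg, BSA and Tween 20.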
TSHR antag: blocks TSH signaling through the human TSH receptor; 330,000 compounds, 0.2% hits; activity change, negative = inhibition, % at 11.5 µM; TSHR-expressing cells, TSH-stimulated cAMP HTRF, 2 h; hits give low values; AID 504810;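 active = activity change below a set negative limit, meaning inhibition stronger than a set level, cut at about -70% in these data; inconclusive = activity change between two set negative limits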; also: % is scaled to controls: 0 for no effect and ±100 for the full control effect
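TSHR-expressing cells were treated with compounds, then stimulated with TSH at EC80 (4nM final) for 2 hours at 37 deg C. Cellular cAMP was measured by HTRF competition between lysate cAMP and cAMP-d2 for a cryptate-labelled anti-cAMP antibody.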
Pin1 inhibitor: inhibitors of human Pin1; AID 504891; Potency, µM (highest dose often 115 µM), without a hit: at the highest dose activity, negative = inhibition, usual class: inhibitors; Pin1 FP peptide displacement, HiFluor488, 10 min; 390,000 compounds, 0.009% hits; active = well fitted inhibition curve with a large enough effect in the polarisation, with a control signal flat, not every such curve was filed as active; inconclusive = small, poorly fitted or top-dose-only effect, or effect the other way, or a change in a side signal; inactive = no such curve, though single readings can be large or run the other way; the % refers to the polarisation; also: potency is read from the fitted curve at half-maximal effect; % is scaled to controls: 0 for no effect and ±100 for the full control effect
gsp agonist: agonists of gsp mutant (McCune-Albright syndrome); gsp mutant cells, cAMP HTRF, 30 min; Potency, µM (top dose mostly 76.9 µM), for inactives: top-dose activation (cAMP increase), actives largely listed as activators; 340,000 compounds, 0.13% hits; AID 624287; active = well fitted activation curve with a large enough effect; inconclusive = small, poorly fitted or top-dose-only effect, or another doubt; inactive = no such curve, though single readings can be large or run the other way; cell line not stated here;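 also: phosphodiesterase inhibitor Ro 20-1724 added with compounds to block cAMP breakdown; potency is read from the fitted curve at half-maximal effect; nearly all actives have a fitted effect of over 60% in size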
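Cells stably selected in G418 were plated at 2000/well, grown 16-24 hr, then given compounds in DMSO with the PDE inhibitor […] (300 uM solution added) for 30 min at 37C; cAMP was read by HTRF.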
* marks the source's active call; other numbers are inactive results; ? = inconclusive; . = no result shown; [ ] = remark or other dose.

SMILES	TCR activator	gsp antag	TSHR antag	Pin1 inhibitor	gsp agonist
COc1ccc(-c2cc(-c3nc4ccccn4c3NCc3ccccc3)ccc2OC)cc1	7%	?	-97*	-2%	.
COc1ccc(NC(=O)Cn2c(=O)c3ccccc3n3nncc23)cc1Cl	.	.	.	2%	.
COc1ccc(OC)c(NC(=O)c2nc(S(=O)(=O)Cc3ccccc3)ncc2Cl)c1	-3%	13%	-93*	20%	10%[15.4 µM]
CN1C(=O)c2ccccc2Sc2ccc(NC(=O)c3ccc(C(F)(F)F)cc3)cc21	.	.	.	3%	.
Cc1cc(C)n(C(=O)/C(C#N)=N/Nc2cc(Cl)cc(Cl)c2)n1	5%	?	-82*	-7%	-28%
O=C(c1ccc(CS(=O)Cc2ccccc2Cl)o1)N1CCN(c2cccc(Cl)c2)CC1 (centres undefined)	3%	32µM*	-34	3%	-1%
Cc1ccsc1C(=O)NNC(=O)c1ccc(NS(=O)(=O)c2cccs2)cc1	-2%	11µM*	23	0%	-58%
COc1ccccc1NC(=O)c1ccccc1NS(=O)(=O)c1cccs1	0%	-10%	2	1%	15%
CCOC(=O)COc1cc(-n2c(=S)[nH]c3cc(OC)c(OC)cc3c2=O)c(Cl)cc1Cl	-2%	13µM*	-17	46%	-3%[15.4 µM]
C#C[C@]1(OC(C)=O)CCC2C3CCC4=CC(=O)CC[C@@H]4C3CC[C@@]21C (some centres undefined)	-4%	1%	-88*	-1%	.
COc1ccc(NC(=O)CSc2nn3c(=O)c(C)nnc3s2)cc1	-1%	3%	2	-6%	?
COc1ccc(-c2ocnc2C(=O)N2CCN(C(=O)C(c3ccccc3)c3ccccc3)CC2)cc1	17%	25µM*	-9	-1%	-8%[15.4 µM]
O=C(O)c1cccc(-n2cccc2C=C2C(=O)c3ccccc3C2=O)c1	7%	35µM*	-22	1%	-16%[15.4 µM]
CC(=O)Nc1ccc(SCC(=O)O)cc1	-4%	11%	5	5%	-47%
Cc1cc(NS(=O)(=O)c2ccc(Nc3nc(-c4ccc(O)cc4)cs3)cc2)no1	-2%[46.1 µM]	-18%	-6	?	-32%
COc1ccc(CCNC(=O)c2ccc(CS(=O)(=O)c3ccc(C)cc3)o2)cc1OC	-4%	-20%	-9	-3%	?
CN(CCCn1cnc2c(OCc3ccccc3)ncnc21)CCc1ccccn1	10%	8%	.	-5%	.
O=C(Nc1ccccc1)c1ccc2nc(-c3ccco3)c(-c3ccco3)nc2c1	-1%	-11%	-5	?	8%
N#C/C(=N\Nc1ccc(S(=O)(=O)N2CCOCC2)cc1)C(N)=S	4%	-21%	-8	6%	5%[15.4 µM]
CC(/C=C1\SC(=S)N(CCCC(=O)Nc2ccc(C(=O)O)c(O)c2)C1=O)=C\c1ccccc1	1%[46.1 µM]	-8%	-13	54µM*	-3%
Cc1ccc(NC(=S)Nc2cc(-c3ccccc3)[nH]n2)cc1Cl	-7%	-12%	-11	-5%	16%[15.4 µM]
CC(=O)c1ccc(N2CCN(C(=O)CCCc3nc4ccccc4s3)CC2)cc1	-15%	32µM*	-9	15%	-5%
CCOc1ccccc1NC(=O)NCc1cccnc1	-2%	8%	-10	-1%	-15%
COc1ccc(C)cc1NC(=O)c1cccc(-c2ccc(OC(C)=O)cc2)c1	-3%	25µM*	-6	10%	6%[15.4 µM]
CC(NC(=O)Cn1ncc(Cl)c(Cl)c1=O)C12CC3CC(CC(C3)C1)C2 (centres undefined)	8%[46.1 µM]	?	-100*	?	5%
CCOc1ccc(S(=O)(=O)Nc2cc(F)ccc2F)c2cccnc12	7%	-20%	23	-11%	4%[15.4 µM]
O=C1C(Cl)=C(Nc2ccccc2)C(=O)c2ccccc21	5%[46.1 µM]	-5%	-3	6%	-40%
CSC1=NSC2=NC(=O)/C(=C\c3coc4ccccc4c3=O)C(=N)N12	-2%[46.1 µM]	?	-91*	?	?
